From paper PMC11006913 come the findings set out here.

What all share (test): PBM; 200 nM protein, PBS
What all share (conditions): dsDNA, one strand shown

Test [1] deals with T1, PAX4 (Homo sapiens, UniProt O43316 9-242, R200K).
T1 sequence: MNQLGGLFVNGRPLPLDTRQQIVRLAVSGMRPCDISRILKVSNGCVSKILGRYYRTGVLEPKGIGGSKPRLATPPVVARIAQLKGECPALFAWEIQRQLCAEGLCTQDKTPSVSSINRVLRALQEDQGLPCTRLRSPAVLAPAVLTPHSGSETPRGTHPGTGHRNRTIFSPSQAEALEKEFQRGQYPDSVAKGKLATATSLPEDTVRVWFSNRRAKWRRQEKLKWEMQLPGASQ

For test [2], the target named is T2, PAX4 (Homo sapiens, UniProt O43316 9-242).
T2 sequence: T1 sequence with K192R

Test [3] addresses T3, PAX4 (Homo sapiens, UniProt O43316 9-242, R200Q).
T3 sequence: T1 sequence with K192Q

In test [4] the target is T4, PAX4 (Homo sapiens, UniProt O43316 9-242, F177V).
T4 sequence: T1 sequence with F169V, K192R

In test [5] the target is T5, PAX4 (Homo sapiens, UniProt O43316 9-242, F177Y).
T5 sequence: T1 sequence with F169Y, K192R

Test [6] deals with T6, PAX4 (Homo sapiens, UniProt O43316 9-242, R227W).
T6 sequence: T1 sequence with K192R, R219W

Test [7] deals with PRRX1 (Homo sapiens, UniProt P54821 80-166, F113S).
Test [8] has as its target HOXB6 (Homo sapiens, UniProt P17509 132-218, K202E).
Test [9] concerns the target ALX3 (Homo sapiens, UniProt O95076 139-225, N203Q).
For test [10], the target named is ALX3 (Homo sapiens, UniProt O95076 139-225, N203S).
Test [11] addresses PRRX1 (Homo sapiens, UniProt P54821 80-166).
In test [12] the target is NKX3-2 (Homo sapiens, UniProt P78367 192-278, P234S).
Test [13] has as its target NKX3-2 (Homo sapiens, UniProt P78367 192-278).
Test [14] has as its target HOXA2 (Homo sapiens, UniProt O43364 129-215, R185T).
Test [15] addresses HOXA2 (Homo sapiens, UniProt O43364 129-215, R185K).
The target in test [16] is PROP1 (Homo sapiens, UniProt O75360 56-141).
For test [17], the target named is PROP1 (Homo sapiens, UniProt O75360 56-141, R99H).
Test [18] addresses PROP1 (Homo sapiens, UniProt O75360 56-141, F88S).
Test [19] has as its target HOXA2 (Homo sapiens, UniProt O43364 129-215, Y150S).
The target of test [20] is HOXA2 (Homo sapiens, UniProt O43364 129-215).
The target in test [21] is HOXB6 (Homo sapiens, UniProt P17509 132-218).

Residue numbers refer to the chain shown, from its start.

Sequence of PRRX1 (Homo sapiens, UniProt P54821 80-166, F113S) (P54821 80-166 F113S): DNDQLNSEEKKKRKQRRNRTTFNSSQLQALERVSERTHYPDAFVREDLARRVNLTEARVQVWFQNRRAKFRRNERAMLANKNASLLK
Sequence of PRRX1 (Homo sapiens, UniProt P54821 80-166) (P54821 80-166): as the sequence (P54821 80-166 F113S) above, with S34F counted along it
Sequence of HOXB6 (Homo sapiens, UniProt P17509 132-218, K202E) (P17509 132-218 K202E): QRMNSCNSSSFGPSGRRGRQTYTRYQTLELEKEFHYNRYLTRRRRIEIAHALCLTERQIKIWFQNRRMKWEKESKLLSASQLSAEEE
Sequence of PROP1 (Homo sapiens, UniProt O75360 56-141, F88S) (O75360 56-141 F88S): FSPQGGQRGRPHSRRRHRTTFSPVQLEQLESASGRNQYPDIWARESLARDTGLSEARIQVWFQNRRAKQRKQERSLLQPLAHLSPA
Sequence of HOXA2 (Homo sapiens, UniProt O43364 129-215) (O43364 129-215): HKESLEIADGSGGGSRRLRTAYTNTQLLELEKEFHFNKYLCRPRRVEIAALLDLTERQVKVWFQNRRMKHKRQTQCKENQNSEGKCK
Sequence of HOXA2 (Homo sapiens, UniProt O43364 129-215, Y150S) (O43364 129-215 Y150S): as the sequence (O43364 129-215) above, with Y22S counted along it
Sequence of HOXA2 (Homo sapiens, UniProt O43364 129-215, R185T) (O43364 129-215 R185T): as the sequence (O43364 129-215) above, with R57T counted along it
Sequence of HOXB6 (Homo sapiens, UniProt P17509 132-218) (P17509 132-218): as the sequence (P17509 132-218 K202E) above, with E71K counted along it
Sequence of ALX3 (Homo sapiens, UniProt O95076 139-225, N203Q) (O95076 139-225 N203Q): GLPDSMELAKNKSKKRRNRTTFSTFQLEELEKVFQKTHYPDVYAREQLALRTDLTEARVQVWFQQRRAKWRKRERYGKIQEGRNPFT
Sequence of ALX3 (Homo sapiens, UniProt O95076 139-225, N203S) (O95076 139-225 N203S): as the sequence (O95076 139-225 N203Q) above, with Q65S counted along it
Sequence of NKX3-2 (Homo sapiens, UniProt P78367 192-278) (P78367 192-278): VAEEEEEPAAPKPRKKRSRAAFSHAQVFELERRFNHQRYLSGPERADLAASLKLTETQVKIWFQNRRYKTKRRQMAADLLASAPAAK
Sequence of PROP1 (Homo sapiens, UniProt O75360 56-141, R99H) (O75360 56-141 R99H): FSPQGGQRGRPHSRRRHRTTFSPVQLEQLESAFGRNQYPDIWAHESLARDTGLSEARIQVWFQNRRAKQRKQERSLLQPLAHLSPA
Sequence of HOXA2 (Homo sapiens, UniProt O43364 129-215, R185K) (O43364 129-215 R185K): as the sequence (O43364 129-215) above, with R57K counted along it
Sequence of NKX3-2 (Homo sapiens, UniProt P78367 192-278, P234S) (P78367 192-278 P234S): as the sequence (P78367 192-278) above, with P43S counted along it
Sequence of PROP1 (Homo sapiens, UniProt O75360 56-141) (O75360 56-141): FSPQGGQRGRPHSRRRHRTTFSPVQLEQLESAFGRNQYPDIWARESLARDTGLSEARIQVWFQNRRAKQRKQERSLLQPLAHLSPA

With CTTCGTTC, the binding signal in the test with PAX4 [1] is 9.33 upbm affinity estimate (log intensity, higher = more binding, comparable within an allelic series); in the test with PAX4 [2], 9.37 upbm affinity estimate (log intensity, higher = more binding, comparable within an allelic series); in the test with PAX4 [3], 9.51 upbm affinity estimate (log intensity, higher = more binding, comparable within an allelic series); with PAX4 [4], 9.56 upbm affinity estimate (log intensity, higher = more binding, comparable within an allelic series); with PAX4 [5] it was 9.5 upbm affinity estimate (log intensity, higher = more binding, comparable within an allelic series); with PAX4 [6] it was 9.58 upbm affinity estimate (log intensity, higher = more binding, comparable within an allelic series).
Take ATAATTTA: the binding signal with PRRX1 [7] was 11.2 upbm affinity estimate (log intensity, higher = more binding, comparable within an allelic series); with HOXB6 [8] it was 10 upbm affinity estimate (log intensity, higher = more binding, comparable within an allelic series); with ALX3 [9], 8.61 upbm affinity estimate (log intensity, higher = more binding, comparable within an allelic series); in the test with PAX4 [4], 10.8 upbm affinity estimate (log intensity, higher = more binding, comparable within an allelic series); with PAX4 [5] it was 11 upbm affinity estimate (log intensity, higher = more binding, comparable within an allelic series); in the test with PAX4 [6], 11 upbm affinity estimate (log intensity, higher = more binding, comparable within an allelic series). The binding signal in the test with ALX3 [10] was 8.73 upbm affinity estimate (log intensity, higher = more binding, comparable within an allelic series); with PRRX1 [11] it was 13.2 upbm affinity estimate (log intensity, higher = more binding, comparable within an allelic series).
Turning to AAATTAGG, the binding signal in the test with PAX4 [1] is 11.4 upbm affinity estimate (log intensity, higher = more binding, comparable within an allelic series); with PAX4 [2], 11.9 upbm affinity estimate (log intensity, higher = more binding, comparable within an allelic series); in the test with PAX4 [3], 11.5 upbm affinity estimate (log intensity, higher = more binding, comparable within an allelic series); in the test with PAX4 [4], 10.2 upbm affinity estimate (log intensity, higher = more binding, comparable within an allelic series); with PAX4 [5], 10.5 upbm affinity estimate (log intensity, higher = more binding, comparable within an allelic series); in the test with PAX4 [6] it was 10.6 upbm affinity estimate (log intensity, higher = more binding, comparable within an allelic series).
In the case of GCGAATTA, the binding signal in the test with PAX4 [1] was 11.6 upbm affinity estimate (log intensity, higher = more binding, comparable within an allelic series); with PAX4 [2], 12.1 upbm affinity estimate (log intensity, higher = more binding, comparable within an allelic series); in the test with PAX4 [3] it was 11.5 upbm affinity estimate (log intensity, higher = more binding, comparable within an allelic series); with PAX4 [4], 10.3 upbm affinity estimate (log intensity, higher = more binding, comparable within an allelic series); with PAX4 [5] it was 10.8 upbm affinity estimate (log intensity, higher = more binding, comparable within an allelic series); with PAX4 [6] it was 10.8 upbm affinity estimate (log intensity, higher = more binding, comparable within an allelic series).
With TAACTCAA, the binding signal with PAX4 [1] was 10.6 upbm affinity estimate (log intensity, higher = more binding, comparable within an allelic series); with PAX4 [2], 10.7 upbm affinity estimate (log intensity, higher = more binding, comparable within an allelic series); in the test with PAX4 [4], 10.1 upbm affinity estimate (log intensity, higher = more binding, comparable within an allelic series).
Take AGCTGCCG: the binding signal in the test with PAX4 [1] was 9.44 upbm affinity estimate (log intensity, higher = more binding, comparable within an allelic series); with PAX4 [2], 9.42 upbm affinity estimate (log intensity, higher = more binding, comparable within an allelic series); with PAX4 [3] it was 9.33 upbm affinity estimate (log intensity, higher = more binding, comparable within an allelic series); in the test with PAX4 [4], 9.27 upbm affinity estimate (log intensity, higher = more binding, comparable within an allelic series); with PAX4 [5] it was 9.2 upbm affinity estimate (log intensity, higher = more binding, comparable within an allelic series); with PAX4 [6] it was 9.31 upbm affinity estimate (log intensity, higher = more binding, comparable within an allelic series).
Consider ACGAATTA, for which the binding signal with PAX4 [1] was 11.6 upbm affinity estimate (log intensity, higher = more binding, comparable within an allelic series); with PAX4 [2], 12.1 upbm affinity estimate (log intensity, higher = more binding, comparable within an allelic series); with PAX4 [3], 11.7 upbm affinity estimate (log intensity, higher = more binding, comparable within an allelic series); with PAX4 [4] it was 10.3 upbm affinity estimate (log intensity, higher = more binding, comparable within an allelic series); in the test with PAX4 [5], 11 upbm affinity estimate (log intensity, higher = more binding, comparable within an allelic series); in the test with PAX4 [6], 10.8 upbm affinity estimate (log intensity, higher = more binding, comparable within an allelic series).
Consider CTGGGCCC, for which the binding signal was 9.08 upbm affinity estimate (log intensity, higher = more binding, comparable within an allelic series) in the test with PAX4 [1]; 8.93 upbm affinity estimate (log intensity, higher = more binding, comparable within an allelic series) with PAX4 [2]; 9.11 upbm affinity estimate (log intensity, higher = more binding, comparable within an allelic series) with PAX4 [3]; 8.97 upbm affinity estimate (log intensity, higher = more binding, comparable within an allelic series) in the test with PAX4 [4]; 9.09 upbm affinity estimate (log intensity, higher = more binding, comparable within an allelic series) in the test with PAX4 [5]; 9.02 upbm affinity estimate (log intensity, higher = more binding, comparable within an allelic series) with PAX4 [6].
Regarding ATTAGGGA, the binding signal with PAX4 [1] was 11.1 upbm affinity estimate (log intensity, higher = more binding, comparable within an allelic series); with PAX4 [2] it was 11.5 upbm affinity estimate (log intensity, higher = more binding, comparable within an allelic series); in the test with PAX4 [3], 11.2 upbm affinity estimate (log intensity, higher = more binding, comparable within an allelic series); in the test with PAX4 [4], 10.1 upbm affinity estimate (log intensity, higher = more binding, comparable within an allelic series); in the test with PAX4 [5] it was 10.3 upbm affinity estimate (log intensity, higher = more binding, comparable within an allelic series); with PAX4 [6] it was 10.4 upbm affinity estimate (log intensity, higher = more binding, comparable within an allelic series).
GGGCGCGA: the binding signal is 9.18 upbm affinity estimate (log intensity, higher = more binding, comparable within an allelic series) with PAX4 [1]; 9.18 upbm affinity estimate (log intensity, higher = more binding, comparable within an allelic series) with PAX4 [2]; 9.16 upbm affinity estimate (log intensity, higher = more binding, comparable within an allelic series) with PAX4 [3]; 9.01 upbm affinity estimate (log intensity, higher = more binding, comparable within an allelic series) with PAX4 [4]; 9.02 upbm affinity estimate (log intensity, higher = more binding, comparable within an allelic series) in the test with PAX4 [5]; 9.14 upbm affinity estimate (log intensity, higher = more binding, comparable within an allelic series) with PAX4 [6]. Also, the binding signal in the test with NKX3-2 [12] is 10.6 upbm affinity estimate (log intensity, higher = more binding, comparable within an allelic series); with NKX3-2 [13], 10.6 upbm affinity estimate (log intensity, higher = more binding, comparable within an allelic series).
For the sequence CCGCGACC, the binding signal with PAX4 [1] is 9.37 upbm affinity estimate (log intensity, higher = more binding, comparable within an allelic series); with PAX4 [2], 9.36 upbm affinity estimate (log intensity, higher = more binding, comparable within an allelic series); with PAX4 [3], 9.36 upbm affinity estimate (log intensity, higher = more binding, comparable within an allelic series); with PAX4 [4] it was 9.17 upbm affinity estimate (log intensity, higher = more binding, comparable within an allelic series); with PAX4 [5], 9.23 upbm affinity estimate (log intensity, higher = more binding, comparable within an allelic series); with PAX4 [6], 9.24 upbm affinity estimate (log intensity, higher = more binding, comparable within an allelic series).
For the sequence AGGCCGCC, the binding signal with PAX4 [1] was 9.08 upbm affinity estimate (log intensity, higher = more binding, comparable within an allelic series); with PAX4 [2], 9.11 upbm affinity estimate (log intensity, higher = more binding, comparable within an allelic series); in the test with PAX4 [3], 9.15 upbm affinity estimate (log intensity, higher = more binding, comparable within an allelic series); in the test with PAX4 [4], 9.15 upbm affinity estimate (log intensity, higher = more binding, comparable within an allelic series); with PAX4 [5], 9.1 upbm affinity estimate (log intensity, higher = more binding, comparable within an allelic series); with PAX4 [6] it was 9.22 upbm affinity estimate (log intensity, higher = more binding, comparable within an allelic series).
In the case of AGTGTTAG, the binding signal with PAX4 [1] was 10.5 upbm affinity estimate (log intensity, higher = more binding, comparable within an allelic series); in the test with PAX4 [2], 10.6 upbm affinity estimate (log intensity, higher = more binding, comparable within an allelic series); with PAX4 [4] it was 9.92 upbm affinity estimate (log intensity, higher = more binding, comparable within an allelic series); with PAX4 [5], 10 upbm affinity estimate (log intensity, higher = more binding, comparable within an allelic series); with PAX4 [6], 10.1 upbm affinity estimate (log intensity, higher = more binding, comparable within an allelic series).
With AGCCTGAG, the binding signal was 9.28 upbm affinity estimate (log intensity, higher = more binding, comparable within an allelic series) with PRRX1 [7]; 8.98 upbm affinity estimate (log intensity, higher = more binding, comparable within an allelic series) in the test with HOXB6 [8]; 7.3 upbm affinity estimate (log intensity, higher = more binding, comparable within an allelic series) with HOXA2 [14]; 10.4 upbm affinity estimate (log intensity, higher = more binding, comparable within an allelic series) with HOXA2 [15]; 6.61 upbm affinity estimate (log intensity, higher = more binding, comparable within an allelic series) in the test with PROP1 [16]; 6.62 upbm affinity estimate (log intensity, higher = more binding, comparable within an allelic series) in the test with PROP1 [17]. In addition, the binding signal with PROP1 [18] was 6.73 upbm affinity estimate (log intensity, higher = more binding, comparable within an allelic series); in the test with HOXA2 [19] it was 10.5 upbm affinity estimate (log intensity, higher = more binding, comparable within an allelic series); with PRRX1 [11] it was 9.12 upbm affinity estimate (log intensity, higher = more binding, comparable within an allelic series); with HOXA2 [20] it was 7.33 upbm affinity estimate (log intensity, higher = more binding, comparable within an allelic series); with HOXB6 [21] it was 8.88 upbm affinity estimate (log intensity, higher = more binding, comparable within an allelic series).
With TAGTATAA, the binding signal with PAX4 [1] is 10.7 upbm affinity estimate (log intensity, higher = more binding, comparable within an allelic series); in the test with PAX4 [2] it was 10.8 upbm affinity estimate (log intensity, higher = more binding, comparable within an allelic series); in the test with PAX4 [3], 10.8 upbm affinity estimate (log intensity, higher = more binding, comparable within an allelic series); in the test with PAX4 [6] it was 10.5 upbm affinity estimate (log intensity, higher = more binding, comparable within an allelic series).
For the sequence ATTTAGAG, the binding signal with PAX4 [1] was 10.6 upbm affinity estimate (log intensity, higher = more binding, comparable within an allelic series); with PAX4 [2] it was 10.7 upbm affinity estimate (log intensity, higher = more binding, comparable within an allelic series); in the test with PAX4 [3], 10.6 upbm affinity estimate (log intensity, higher = more binding, comparable within an allelic series); with PAX4 [4] it was 10.1 upbm affinity estimate (log intensity, higher = more binding, comparable within an allelic series); with PAX4 [5], 10.2 upbm affinity estimate (log intensity, higher = more binding, comparable within an allelic series); in the test with PAX4 [6], 10.2 upbm affinity estimate (log intensity, higher = more binding, comparable within an allelic series).
As for ATTGATTA, in the test with PRRX1 [7], the binding signal is 11.1 upbm affinity estimate (log intensity, higher = more binding, comparable within an allelic series).
ATAATGCG: the binding signal with PAX4 [1] is 11.6 upbm affinity estimate (log intensity, higher = more binding, comparable within an allelic series); with PAX4 [5], 10.9 upbm affinity estimate (log intensity, higher = more binding, comparable within an allelic series); with PAX4 [6] it was 10.9 upbm affinity estimate (log intensity, higher = more binding, comparable within an allelic series).
